The full ranking holds about 59,000 sequences; the median of the read-out is about -0.00055, and the lowest 2% start at about -2. This is one part of a sample in which the lowest values are shown more often than they occur.
Assay: Identification of proteins required for the processing of the EWS-FLI1 nascent transcript;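 further: robust z of luciferase light less the median z of siRNAs with the same seed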
Conditions: TC32 Ewing sarcoma NR0B1-luc vs CMV-luc (EWS-FLI1 target promoter against control promoter), 48 h; screened at 20 nM (by protocol)
Procedure, shortened: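 Readout: OneGlo luminescence, 48 h post-transfection, TC32-NR0B1-luc vs TC32-CMV-luc in parallel. siRNA 20 nM final, RNAiMax lipid, 600 cells/well; z-score-MAD transformed, then seed-adjusted.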

| Sequence | seed-corrected z-score |
| --- | --- |
| UAAGCGUAUCUGGAAUUAC against UGCG | 0.00222 |
| AACUAAACCAGCUCGCUUC against LRRC8C | 2.39 |
| UGUGUGAGCAUGAAGCGAG against SSNA1 | 0.0225 |
| UUUCCUUCCAACUCUGCGC against ZNF835 | -1.63 |
| UUCGGUUCAAGUUUAGCAG against TM9SF2 | -0.205 |
| UUCCAUAUAGCAGUGCACU against NDUFAF1 | 1.09 |
| AAUGAUUUUAGAAGCCUGU against NPR3 | 0.11 |
| AUGGGAAUUAUGUCGGUUG against SCEL | 0.236 |
| UUCCUUAAGGUGUCCCUCC against HSPA12A | 0.369 |
| UGCAGAUGCGGAAAGCUGC against LOC388692 | 0.336 |
| UUAUCUGUGACAUAAGUUG against ALG13 | -2.26 |
| UUCUCUUCCAUCUCCGCCC against TNRC18 | -0.725 |
| UCCAGUAGUAGUCUUCCAG against MAF | -2.92 |
| AAAUAUCCCAUAAUCAGUG against LYZ | -0.541 |
| UGAACAUAAAUUCCAGCUC against CLEC2L | 0.442 |
| UACCUCAUAGGAUAACACC against MPP4 | 0.19 |
| UGAGGUCCACGAUAUCUAG against PYDC1 | 0.555 |
| UCUUAGACCCUGGAGGUGG against TBRG4 | -0.178 |
| UGAGGUUAUACGUUCCCUG against KIAA1549 | -0.0625 |
| UUUGCGGUCACAAUUGGGC against IGFBP5 | -0.759 |
| UGAUGUUCAGCAUCUUCUC against UBTF | -0.484 |
| AUGUGGAUCAGAAGUAUCA against OR2T10 | 0.476 |
| UGACCUCCAACACUAGUGC against VPS8 | 0.213 |

| Sequence | seed-corrected z-score |
| --- | --- |
| UCCGGUUUAUAUUUGGUGC against EPSTI1 | -0.285 |
| UUCUGUCCCAUAAAUAGAG against TMEM207 | -0.0552 |
| UGAAAAUCACGAGAUUUCC against TEAD1 | 0.305 |
| UAAGGUGUGAACUAUAAGG against ZNF267 | -0.0939 |
| AAACUUGUACACGUUCUUG against RPN2 | 1.31 |
| UAUCUCCUCAGCUAAUUCG against SLC17A8 | 0.0229 |
| AACAGGCUCAGGGAUAUUG against MORN2 | -1.84 |
| UACCUUUUAUCCUGGGUUG against LOC285423 | -2.09 |
| UUGAGUAUUCCGCUCGGGC against EDAR | -0.0352 |
| UACUCUUCCAACGACAGGC against UQCC2 | 0.919 |
| UCAGGUUCUUCCGUAGCUG against PHF21A | -0.312 |
| AGUGGGUAGAUUCCAUUCC against NRBP2 | -2.82 |
| UUCUUUUGUCCAUACAAUC against TAS2R45 | -2.34 |
| UCAUCUACCUGUAUUACCU against CDCA8 | -0.479 |
| UCAUCAUCUUCUUCGAGGC against DCLRE1A | -2.16 |
| AUCGCUAAGACGGUGAUCC against EIF4ENIF1 | -0.0436 |
| AGAGUUGUCAGAAGGGCGG against NCR2 | -5.82 |
| UUCGUUGCAAAUCCCAUGC against SPTLC2 | -3.22 |
| UAUGAUUAAGAAUGAAACC against OR6C1 | 0.426 |
| UAGUGUAAUUGGUCUAACC against POGZ | 0.928 |
| UUUAUAGUCAAUGGUAUUG against TAF1D | -0.19 |
| UAAUUGCUGAUAUUCGAGC against EPB41L3 | -0.247 |
| UGAGCAUCCAUGCUGGGUA against ZNF688 | 0.0175 |

| Sequence | seed-corrected z-score |
| --- | --- |
| UAUUGAUCUGCCGAGGAGC against CYFIP1 | -0.5 |
| UUCGCUGAAAAGAAACUGG against PHRF1 | -0.139 |
| AAGUCUGCGAUUAAAGCUG against DTNBP1 | -2.27 |
| UUUUCAUUUACGGAACCCG against SMOC2 | 0.202 |
| UGAGGUUAAAGUGAGUAGC against VIT | -0.117 |
| AGAAAAUCUAUCUUCCUCU against PFDN5 | -0.0703 |
| UGACUUCACCCAGAAGCAC against SLC25A41 | -0.697 |
| UAUAUCAUUAAGCAAUGCC against SF3B1 | -3.22 |
| UAUGGGUUCAUCAGGCUCA against SH2D2A | -3.05 |
| UUGGUCUGUAGUACUGUUC against SNX27 | -2.17 |
| UUUCCGAAAAUUUAGUGGG against ATAD2 | 0.659 |
| AUUUGGGACACUCAAAGGG against ZBTB48 | -0.672 |
| UCAAUGCUCAGGGAACUGC against C1orf216 | 2.53 |
| UCCUGGUUAAAUAGGAAGG against BLID | -0.822 |
| AAAGUAGGACGAGAUGCCG against DDX51 | 1.06 |
| UUCCUGCUGCGUACACUUC against KCNAB3 | -0.0212 |
| UUAAUCACCUUGUCGUUGC against ALDH3A1 | -0.669 |
| AGUUGAAUAAGAAAGUACC against MTM1 | 1.55 |
| UUCCGAGUUGCAGAGGUCU against SLURP1 | -0.177 |
| UUCCGGAUCAGAUCAUGGG against FAM118A | -0.123 |
| UCGGGUGUUUUGGUCUUGC against LMOD1 | -2.52 |
| UCAGGAUCCAGACAGUUGC against TP53AIP1 | 0.541 |
| UUGAUUUCCACUCCUUUUG against SGCD | -0.522 |

| Sequence | seed-corrected z-score |
| --- | --- |
| UACGAGUCACGGGAAAUAC against TAF5 | 0.238 |
| AAAACUUCACCUUAUACUC against SDF4 | -0.483 |
| UCUUCAAUAAUGAUCUCCU against MRI1 | 0.722 |
| AUACCGAUCAUAGCACAUC against OR2A12 | 0.195 |
| UUAGCUGCCUGGAUAAGCG against CTNNA2 | -0.541 |
| UACAGAGAAAGGUAGCGGU against GPR3 | -2.23 |
| UAAGUGAUUGGAGGUAAAG against LOC727775 | 0.67 |
| UCUGGGCGUAGACAACUGC against CNTFR | -2.12 |
| AUACAUGCAGCUGUGGUUG against GABRB1 | -1.3 |
| UUUCGUUUGAGAAAUGCGC against MED23 | 0.711 |
| UUCUUUAUUCCUUGAGCUG against OR10A4 | -3.24 |
| UAUACUAUUGGUAAGUGCA against SND1-IT1 | -0.0514 |
| AAAUGUACAGAACUAUCUC against PADI2 | -2.36 |
| UUUCAUCUCCAUCCGGUAG against JPH3 | -0.755 |
| AACUGAAAUAGAAGUAUCC against TMED6 | -0.476 |
| UAAGAUACUAUGGGAAAUA against C20orf166-AS1 | -2.11 |
| UCCGGAUAUACUGUGCUUC against PCMTD2 | 0.0601 |
| UUCCCGUGAACCGUUGAUC against PNLIPRP3 | 0.389 |
| UUUCAAUUUAGUUUGAUGA against LOC728147 | 0.0773 |
| UUACUGUCCAGAGCACUGA against SMARCD3 | -0.925 |
| AAAUGAUUUAUAUCCCUGG against ABCC6P1 | -14.5 |
| UUGACAGCAAUCACAGUGG against AWAT2 | 0.583 |
| AACCGAACAAAUGAAUAUC against TIA1 | -1.17 |

| Sequence | seed-corrected z-score |
| --- | --- |
| AAUGGUGUUGCUCUUCUCC against ZNF23 | 1.51 |
| UACUUUACAACAUAUGGGC against STK3 | -0.0972 |
| UGUAGUAACAGAGCCACGC against PPY | 0.227 |
| AUUCAUAUAGUUUUUCUCC against ZNF585B | 0.297 |
| ACACCUGUGACUAAGACCC against SDR39U1 | -0.296 |
| UAAGGGUCAAUGCAGUAGU against ZAR1L | -0.414 |
| UUGUAGAUGCUGAAUGUCC against DNAAF1 | 0.337 |
| UCUUGGUACUGGAUGCAGC against LOC645166 | 1.33 |
| AUCUGCAUAAACUCCACGC against SCGN | -2.24 |
| UCCUUGUCGAACAUGAGCC against NTNG2 | -2.93 |
| UCAGGAACACCGAGUACUC against S100A5 | -0.776 |
| UAAAGUACAGCUCGGUUUG against OOSP2 | 0.436 |
| UUUCCAUAGACUUUCCCAC against KLF9 | -0.352 |
| UCCUCGAAAAUCUCAAAGC against MYO1B | -0.441 |
| UAUCUAACUUCUGUCCCGC against HCCS | 0.00186 |
| UGUUUUAACUGCUGUAUCC against RP9 | 0.734 |
| AAUGCUCUCAGUUGAGAUG against C19orf44 | -0.0313 |
| UAUGAAUCCAGAUUGAACU against CXCL1 | 0.898 |
| AGGAAUACAAGUCAUAUGC against TFB2M | 0.916 |
| UUUGUUCCUUUUCGAGUUC against CCDC127 | 2.99 |
| AUGGAGACAAGUUACCUGU against DCX | -1.34 |
| AAAUCGUUCAAUUACAUCC against ADAM17 | 0.501 |
| UGCUUUUAGAAAGUCCAUG against HAUS1 | -0.637 |

| Sequence | seed-corrected z-score |
| --- | --- |
| AUCGCUGUAGCACUUGUGC against PKP3 | -0.54 |
| ACAAUGGCAUCUUGUGGGC against CORT | 0.108 |
| UGAUGCACGAGAAGAAGCC against KCNK3 | -13.5 |
| AACUUGAUCAAGUAGCUCG against EBLN1 | -0.0938 |
| UGCAUAGACAGAUUAAGCC against SEC22A | -0.0597 |
| AAGGGAUAAGGGAUCAUCC against ST7 | -0.0379 |
| UUCUUUUGACUCUUAGUCC against CLEC4C | -2.28 |
| AAACCCUUCACAGUCUUGG against LOC388955 | 0.158 |
| UGUAGGUGUAGGCUGUUCG against RFX2 | -4.23 |
| UGUAAAUUUGCACCGAUGG against RPTOR | -12.1 |
| UCAAUUCUGAGCUUCGGUC against SPATA13 | 0.999 |
| UCAUAGUCCAUUCAGAGUU against CEACAM19 | 0.0695 |
| UCCAUGUCAUGUAAAUUUC against MR1 | -0.441 |
| UCAUUUUACCUCUUCCAUC against GADL1 | 0.676 |
| AUAUUAAGCAGACAACUCC against DIRC2 | 0.227 |
| AUCCAGUUCACGUAGGCAG against TPSG1 | -2.87 |
| AAGAUAAUAAAAACGUAGG against SLC2A14 | 0.0262 |
| UGUUCUAUGAGGCAAGAUG against ZGRF1 | 0.286 |

Reference: PubChem BioAssay AID1159506 (National Center for Advancing Translational Sciences (NCATS), 2015)
